Among the data in publication PMC7862700, “An all-to-all approach to the identification of sequence-specific readers for epigenetic DNA modifications on cytosine” are binding signal values, retold here.

Common to all, as to experiment: DAPPL (digital affinity profiling via proximity ligation, sequencing); 10 mM Tris-HCl pH 7.5, 50 mM NaCl, 1 mM DTT, 4% glycerol, room temperature, 30 min; GST-TFs on glutathione beads, 16-mer random dsDNA library, 0.1% formaldehyde crosslink after washing; high values mean tight binding
One experiment deals with T1, FEV (Homo sapiens, UniProt Q99581 1-238).
T1 sequence: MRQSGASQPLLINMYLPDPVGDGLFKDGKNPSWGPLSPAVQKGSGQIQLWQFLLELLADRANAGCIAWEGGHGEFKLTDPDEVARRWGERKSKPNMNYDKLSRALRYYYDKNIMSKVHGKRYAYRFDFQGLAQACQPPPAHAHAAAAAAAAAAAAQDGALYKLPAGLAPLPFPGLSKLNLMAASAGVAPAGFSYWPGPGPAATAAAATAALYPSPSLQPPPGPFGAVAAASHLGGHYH
Conditions: protein: recombinant; tags: N-terminal GST; dsDNA, one strand shown. The essentials: (§1)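 A tag-only sample was pooled with DNA-barcoded human transcription factors that had been expressed in yeast as GST fusions and captured on glutathione beads. The pools were incubated for 30 min at room temperature with 200 nmole of a random double-stranded 16-mer DNA library in Tris/NaCl/DTT/glycerol buffer, then washed, crosslinked with 0.1% formaldehyde, proximity-ligated (BsaI/T4 ligase, 1 h, 37 °C), PCR-amplified and sequenced on an Illumina NextSeq500. Binding signal is each hexamer's read frequency for a factor divided by its frequency for the tag-only sample.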

The target of another experiment is ETV5 (Homo sapiens, UniProt P41161 1-510). The note with it: protein: recombinant; tags: N-terminal GST; dsDNA, one strand shown. A digest of the protocol:
as §1

For a further experiment, the target named is HSF1 (Homo sapiens, UniProt Q00613 1-529). Conditions: protein: recombinant; tags: N-terminal GST; chain copies: 3; dsDNA, one strand shown. A digest of the protocol:
as §1

In a further experiment the target is T2, SPIC (Homo sapiens, UniProt Q8N5J4 1-248).
T2 sequence: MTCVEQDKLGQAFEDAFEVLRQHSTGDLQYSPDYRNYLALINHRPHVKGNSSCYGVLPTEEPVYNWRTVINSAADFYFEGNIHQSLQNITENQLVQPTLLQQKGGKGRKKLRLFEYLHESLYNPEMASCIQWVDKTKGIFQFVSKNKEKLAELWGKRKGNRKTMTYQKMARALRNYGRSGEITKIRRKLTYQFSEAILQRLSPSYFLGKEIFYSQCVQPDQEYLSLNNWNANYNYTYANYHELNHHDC
The note with it: protein: recombinant; tags: N-terminal GST; dsDNA, one strand shown. A digest of the protocol:
as §1

For the next experiment, the target named is ELF4 (Homo sapiens, UniProt Q99607 1-663). Conditions: protein: recombinant; tags: N-terminal GST; dsDNA, one strand shown. A digest of the protocol:
as §1

In the next experiment the target is T3, ELK4 (Homo sapiens, UniProt P28324-2 1-405).
T3 sequence: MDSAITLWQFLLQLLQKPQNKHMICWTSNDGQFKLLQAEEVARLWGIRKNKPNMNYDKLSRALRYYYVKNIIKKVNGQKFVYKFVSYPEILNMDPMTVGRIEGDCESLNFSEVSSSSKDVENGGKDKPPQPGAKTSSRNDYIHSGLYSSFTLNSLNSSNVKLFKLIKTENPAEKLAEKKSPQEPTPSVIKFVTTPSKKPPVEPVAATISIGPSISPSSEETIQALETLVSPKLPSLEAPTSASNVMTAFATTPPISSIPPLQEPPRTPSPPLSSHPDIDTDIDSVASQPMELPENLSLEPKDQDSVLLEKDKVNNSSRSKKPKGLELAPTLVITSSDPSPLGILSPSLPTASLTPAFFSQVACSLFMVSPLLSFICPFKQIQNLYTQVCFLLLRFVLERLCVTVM
The note with it: protein: recombinant; tags: N-terminal GST; dsDNA, one strand shown. The essentials: as §1

Another experiment addresses T4, ETV2 (Homo sapiens, UniProt O00321 1-342).
T4 sequence: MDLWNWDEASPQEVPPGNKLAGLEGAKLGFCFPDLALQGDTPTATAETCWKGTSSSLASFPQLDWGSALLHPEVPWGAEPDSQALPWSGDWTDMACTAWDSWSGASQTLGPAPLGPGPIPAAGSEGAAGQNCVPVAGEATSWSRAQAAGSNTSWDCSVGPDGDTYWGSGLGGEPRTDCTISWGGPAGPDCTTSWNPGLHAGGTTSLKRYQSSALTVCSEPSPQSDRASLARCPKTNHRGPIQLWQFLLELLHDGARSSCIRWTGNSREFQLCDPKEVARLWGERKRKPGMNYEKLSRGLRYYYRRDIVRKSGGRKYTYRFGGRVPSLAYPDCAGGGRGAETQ
Conditions: protein: recombinant; tags: N-terminal GST; dsDNA, one strand shown. The essentials: as §1

For another experiment, the target named is T5, ELF3 (Homo sapiens, UniProt P78545 1-371).
T5 sequence: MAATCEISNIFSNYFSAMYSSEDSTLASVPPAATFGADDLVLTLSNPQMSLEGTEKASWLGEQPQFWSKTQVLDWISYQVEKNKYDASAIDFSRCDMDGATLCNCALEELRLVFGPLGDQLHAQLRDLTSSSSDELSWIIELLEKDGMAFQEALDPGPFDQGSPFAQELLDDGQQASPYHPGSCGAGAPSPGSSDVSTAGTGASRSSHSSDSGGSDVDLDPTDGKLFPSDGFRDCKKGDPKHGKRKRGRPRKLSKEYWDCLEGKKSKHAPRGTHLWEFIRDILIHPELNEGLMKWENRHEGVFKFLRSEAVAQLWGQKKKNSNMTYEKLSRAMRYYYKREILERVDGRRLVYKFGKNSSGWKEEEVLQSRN
Conditions: protein: recombinant; tags: N-terminal GST; dsDNA, one strand shown. A digest of the protocol:
as §1

In a further experiment the target is CRX (Homo sapiens, UniProt O43186 1-299). Conditions: protein: recombinant; tags: N-terminal GST; dsDNA, one strand shown. The essentials:
as §1

The next experiment concerns the target ETV1 (Homo sapiens, UniProt P50549 1-477). Conditions: protein: recombinant; tags: N-terminal GST; dsDNA, one strand shown. A digest of the protocol: as §1
The target of the next experiment is T6, ERF (Homo sapiens, UniProt P50548 1-548).
T6 sequence: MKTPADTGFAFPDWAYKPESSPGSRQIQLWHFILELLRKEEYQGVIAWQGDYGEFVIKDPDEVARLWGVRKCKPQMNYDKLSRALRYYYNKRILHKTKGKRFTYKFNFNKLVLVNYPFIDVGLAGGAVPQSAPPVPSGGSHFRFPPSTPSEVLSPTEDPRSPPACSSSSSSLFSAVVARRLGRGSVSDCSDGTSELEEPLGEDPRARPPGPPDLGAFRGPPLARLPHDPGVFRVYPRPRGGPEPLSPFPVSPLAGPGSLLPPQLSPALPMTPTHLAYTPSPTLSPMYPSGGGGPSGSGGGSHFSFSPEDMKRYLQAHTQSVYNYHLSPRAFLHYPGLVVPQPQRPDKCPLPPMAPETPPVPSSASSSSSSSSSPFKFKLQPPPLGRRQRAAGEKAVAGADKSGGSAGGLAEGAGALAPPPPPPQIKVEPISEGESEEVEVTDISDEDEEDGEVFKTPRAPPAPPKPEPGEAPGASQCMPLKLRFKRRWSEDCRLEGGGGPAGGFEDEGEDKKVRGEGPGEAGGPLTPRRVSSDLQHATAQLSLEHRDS
The note with it: protein: recombinant; tags: N-terminal GST; dsDNA, one strand shown. A digest of the protocol: as §1

The next experiment concerns the target T7, ETV3L (Homo sapiens, UniProt Q6ZN32 1-361).
T7 sequence: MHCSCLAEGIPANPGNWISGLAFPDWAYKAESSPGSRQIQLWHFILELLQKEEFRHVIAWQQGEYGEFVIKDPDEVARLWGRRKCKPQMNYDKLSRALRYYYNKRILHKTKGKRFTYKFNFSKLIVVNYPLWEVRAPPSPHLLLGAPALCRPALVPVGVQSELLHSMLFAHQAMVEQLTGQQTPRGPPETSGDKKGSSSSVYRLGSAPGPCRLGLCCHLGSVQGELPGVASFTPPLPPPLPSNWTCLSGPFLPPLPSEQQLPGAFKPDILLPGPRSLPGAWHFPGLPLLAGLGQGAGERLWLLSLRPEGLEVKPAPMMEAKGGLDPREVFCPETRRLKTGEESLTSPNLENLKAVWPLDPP
Conditions: protein: recombinant; tags: N-terminal GST; dsDNA, one strand shown. A digest of the protocol:
as §1

For a further experiment, the target named is T8, ETS2 (Homo sapiens, UniProt P15036 1-469).
T8 sequence: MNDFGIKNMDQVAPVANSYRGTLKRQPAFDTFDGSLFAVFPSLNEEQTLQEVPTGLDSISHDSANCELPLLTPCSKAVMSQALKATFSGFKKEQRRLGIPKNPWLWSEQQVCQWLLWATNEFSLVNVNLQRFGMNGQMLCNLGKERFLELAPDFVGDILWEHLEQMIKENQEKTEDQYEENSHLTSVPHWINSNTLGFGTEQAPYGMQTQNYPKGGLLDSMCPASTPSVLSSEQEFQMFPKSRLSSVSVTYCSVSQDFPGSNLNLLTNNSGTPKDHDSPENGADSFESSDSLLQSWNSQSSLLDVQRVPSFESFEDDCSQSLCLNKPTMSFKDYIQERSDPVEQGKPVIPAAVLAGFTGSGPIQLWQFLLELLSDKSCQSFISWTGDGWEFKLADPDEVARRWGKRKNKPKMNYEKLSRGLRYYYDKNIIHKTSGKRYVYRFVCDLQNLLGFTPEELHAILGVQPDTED
The note with it: protein: recombinant; tags: N-terminal GST; dsDNA, one strand shown. A digest of the protocol:
as §1

The target in another experiment is T9, SPDEF (Homo sapiens, UniProt O95238 1-335).
T9 sequence: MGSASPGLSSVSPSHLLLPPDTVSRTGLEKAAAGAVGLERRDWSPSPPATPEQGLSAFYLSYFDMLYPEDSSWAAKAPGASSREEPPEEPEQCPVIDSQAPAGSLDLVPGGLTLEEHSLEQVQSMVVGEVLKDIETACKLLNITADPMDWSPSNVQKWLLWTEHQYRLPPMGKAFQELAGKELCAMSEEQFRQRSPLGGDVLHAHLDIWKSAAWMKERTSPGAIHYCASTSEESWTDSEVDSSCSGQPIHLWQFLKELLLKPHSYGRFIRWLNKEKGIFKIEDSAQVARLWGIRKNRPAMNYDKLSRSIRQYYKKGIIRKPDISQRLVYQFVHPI
The note with it: protein: recombinant; tags: N-terminal GST; dsDNA, one strand shown. A digest of the protocol: as §1

For another experiment, the target named is T10, ETV7 (Homo sapiens, UniProt Q9Y603 1-341).
T10 sequence: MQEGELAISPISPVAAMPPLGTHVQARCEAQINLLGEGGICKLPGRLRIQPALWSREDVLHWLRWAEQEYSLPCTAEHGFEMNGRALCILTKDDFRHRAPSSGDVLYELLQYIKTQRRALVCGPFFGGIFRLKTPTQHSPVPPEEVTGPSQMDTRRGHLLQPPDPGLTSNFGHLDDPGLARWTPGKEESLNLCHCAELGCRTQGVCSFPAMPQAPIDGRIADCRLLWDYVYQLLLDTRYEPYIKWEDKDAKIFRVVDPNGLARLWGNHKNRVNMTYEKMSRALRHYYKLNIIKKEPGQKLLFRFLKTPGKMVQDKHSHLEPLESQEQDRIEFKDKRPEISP
Conditions: protein: recombinant; tags: N-terminal GST; dsDNA, one strand shown. The essentials:
as §1

The target in another experiment is T11, ELF5 (Homo sapiens, UniProt Q9UKW6-2 1-255).
T11 sequence: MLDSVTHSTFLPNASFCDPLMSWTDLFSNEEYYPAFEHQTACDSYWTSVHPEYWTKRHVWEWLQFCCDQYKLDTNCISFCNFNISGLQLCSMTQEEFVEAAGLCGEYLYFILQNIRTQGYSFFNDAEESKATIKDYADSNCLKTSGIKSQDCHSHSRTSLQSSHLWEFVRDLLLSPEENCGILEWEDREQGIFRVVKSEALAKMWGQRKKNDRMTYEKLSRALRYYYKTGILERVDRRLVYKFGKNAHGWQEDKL
The note with it: protein: recombinant; tags: N-terminal GST; dsDNA, one strand shown. The essentials:
as §1

A further experiment concerns the target T12, ETV3 (Homo sapiens, UniProt P41162-2 1-143).
T12 sequence: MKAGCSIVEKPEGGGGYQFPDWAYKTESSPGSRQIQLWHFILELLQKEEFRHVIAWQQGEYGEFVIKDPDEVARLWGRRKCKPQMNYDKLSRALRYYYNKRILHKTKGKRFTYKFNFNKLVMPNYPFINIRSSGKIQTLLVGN
The note with it: protein: recombinant; tags: N-terminal GST; dsDNA, one strand shown. The essentials:
as §1

A further experiment deals with ETV6 (Homo sapiens, UniProt P41212 1-452). The note with it: protein: recombinant; tags: N-terminal GST; dsDNA, one strand shown. The essentials:
as §1

Sequence of HSF1 (Q00613 whole entry): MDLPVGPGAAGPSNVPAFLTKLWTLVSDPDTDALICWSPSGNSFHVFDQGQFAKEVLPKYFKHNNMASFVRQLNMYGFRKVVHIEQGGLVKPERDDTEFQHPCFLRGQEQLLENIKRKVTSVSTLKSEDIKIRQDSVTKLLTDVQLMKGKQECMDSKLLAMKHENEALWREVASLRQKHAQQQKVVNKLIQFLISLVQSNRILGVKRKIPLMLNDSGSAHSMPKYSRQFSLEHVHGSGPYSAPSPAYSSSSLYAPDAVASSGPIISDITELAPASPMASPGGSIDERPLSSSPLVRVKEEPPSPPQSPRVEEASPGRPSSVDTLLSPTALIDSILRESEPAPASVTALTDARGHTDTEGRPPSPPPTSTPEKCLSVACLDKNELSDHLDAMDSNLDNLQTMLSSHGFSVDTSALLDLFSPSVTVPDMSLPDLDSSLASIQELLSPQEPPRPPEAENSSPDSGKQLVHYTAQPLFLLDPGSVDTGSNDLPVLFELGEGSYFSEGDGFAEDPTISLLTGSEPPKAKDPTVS
Sequence of ETV6 (P41212 whole entry): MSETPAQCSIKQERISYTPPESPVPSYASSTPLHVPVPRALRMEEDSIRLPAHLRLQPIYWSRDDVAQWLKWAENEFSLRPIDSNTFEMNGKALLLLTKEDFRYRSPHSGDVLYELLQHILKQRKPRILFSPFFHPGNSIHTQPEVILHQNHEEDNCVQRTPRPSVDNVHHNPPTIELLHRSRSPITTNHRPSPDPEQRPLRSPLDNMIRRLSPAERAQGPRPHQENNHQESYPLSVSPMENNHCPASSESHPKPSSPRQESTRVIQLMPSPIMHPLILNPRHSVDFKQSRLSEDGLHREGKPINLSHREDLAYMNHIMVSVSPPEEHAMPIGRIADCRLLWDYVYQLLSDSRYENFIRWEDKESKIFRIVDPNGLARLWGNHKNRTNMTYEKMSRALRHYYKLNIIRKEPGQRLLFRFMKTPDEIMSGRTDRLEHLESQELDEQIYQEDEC
Sequence of CRX (O43186 whole entry): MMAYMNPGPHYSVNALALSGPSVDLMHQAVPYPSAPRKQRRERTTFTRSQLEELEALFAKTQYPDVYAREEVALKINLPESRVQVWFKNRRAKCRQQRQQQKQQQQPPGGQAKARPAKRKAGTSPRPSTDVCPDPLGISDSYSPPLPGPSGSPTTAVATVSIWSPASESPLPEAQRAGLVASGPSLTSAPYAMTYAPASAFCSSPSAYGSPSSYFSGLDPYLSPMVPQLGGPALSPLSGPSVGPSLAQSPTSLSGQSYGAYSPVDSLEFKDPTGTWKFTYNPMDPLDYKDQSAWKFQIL
Sequence of ETV5 (P41161 whole entry): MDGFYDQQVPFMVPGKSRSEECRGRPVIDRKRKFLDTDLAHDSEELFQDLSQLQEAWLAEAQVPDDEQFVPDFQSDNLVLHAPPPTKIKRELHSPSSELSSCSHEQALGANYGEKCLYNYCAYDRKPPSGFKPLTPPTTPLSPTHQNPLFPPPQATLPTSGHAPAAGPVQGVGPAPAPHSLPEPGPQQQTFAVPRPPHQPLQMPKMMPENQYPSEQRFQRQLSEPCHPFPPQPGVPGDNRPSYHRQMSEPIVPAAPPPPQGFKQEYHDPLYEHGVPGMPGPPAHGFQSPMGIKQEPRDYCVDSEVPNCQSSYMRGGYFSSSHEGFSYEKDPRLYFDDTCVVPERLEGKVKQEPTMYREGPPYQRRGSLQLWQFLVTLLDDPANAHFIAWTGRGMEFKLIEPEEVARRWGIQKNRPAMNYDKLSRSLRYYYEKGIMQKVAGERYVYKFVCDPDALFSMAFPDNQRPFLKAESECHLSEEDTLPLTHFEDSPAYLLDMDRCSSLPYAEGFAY
Sequence of ELF4 (Q99607 whole entry): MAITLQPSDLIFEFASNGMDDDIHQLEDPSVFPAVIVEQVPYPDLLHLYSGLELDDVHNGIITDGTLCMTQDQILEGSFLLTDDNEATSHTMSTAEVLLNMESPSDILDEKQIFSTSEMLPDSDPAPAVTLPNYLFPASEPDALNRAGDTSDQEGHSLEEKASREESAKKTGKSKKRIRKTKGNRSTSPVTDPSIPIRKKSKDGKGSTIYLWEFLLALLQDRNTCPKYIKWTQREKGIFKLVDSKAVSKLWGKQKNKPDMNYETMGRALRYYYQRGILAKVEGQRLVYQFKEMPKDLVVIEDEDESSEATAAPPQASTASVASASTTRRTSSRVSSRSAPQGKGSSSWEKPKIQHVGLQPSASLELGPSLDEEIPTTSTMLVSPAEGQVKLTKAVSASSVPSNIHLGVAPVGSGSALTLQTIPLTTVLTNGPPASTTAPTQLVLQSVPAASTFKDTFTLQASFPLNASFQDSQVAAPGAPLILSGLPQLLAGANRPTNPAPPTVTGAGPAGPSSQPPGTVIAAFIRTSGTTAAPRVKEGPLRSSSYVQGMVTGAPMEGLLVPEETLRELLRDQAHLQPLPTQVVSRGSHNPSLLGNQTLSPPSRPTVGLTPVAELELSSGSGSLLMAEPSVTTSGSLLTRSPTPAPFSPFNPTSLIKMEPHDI
Sequence of ETV1 (P50549 whole entry): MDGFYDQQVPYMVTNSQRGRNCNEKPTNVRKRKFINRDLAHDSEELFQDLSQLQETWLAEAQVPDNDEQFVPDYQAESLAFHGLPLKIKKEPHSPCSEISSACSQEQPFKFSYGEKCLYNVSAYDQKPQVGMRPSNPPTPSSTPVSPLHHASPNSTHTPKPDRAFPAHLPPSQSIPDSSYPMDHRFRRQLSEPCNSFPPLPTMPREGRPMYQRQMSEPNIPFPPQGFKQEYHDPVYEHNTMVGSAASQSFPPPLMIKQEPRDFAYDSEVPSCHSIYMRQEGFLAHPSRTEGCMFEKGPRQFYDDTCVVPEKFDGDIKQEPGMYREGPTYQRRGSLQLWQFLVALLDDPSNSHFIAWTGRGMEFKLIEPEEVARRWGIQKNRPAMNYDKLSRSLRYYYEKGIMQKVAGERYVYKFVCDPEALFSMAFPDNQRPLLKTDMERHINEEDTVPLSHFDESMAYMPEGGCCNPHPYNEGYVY

Consider AGCTTC, for which the binding signal was 1.84 fold enrichment (6-mer frequency, TF over GST control) in the experiment with FEV; 1.85 fold enrichment (6-mer frequency, TF over GST control) with ETV5; 1.93 fold enrichment (6-mer frequency, TF over GST control) in the experiment with HSF1; 1.75 fold enrichment (6-mer frequency, TF over GST control) in the experiment with SPIC; 1.67 fold enrichment (6-mer frequency, TF over GST control) with ELF4; 1.64 fold enrichment (6-mer frequency, TF over GST control) in the experiment with ELK4. For the same sequence, the binding signal with ETV2 was 1.74 fold enrichment (6-mer frequency, TF over GST control); with ELF3, 1.58 fold enrichment (6-mer frequency, TF over GST control); with CRX, 1.62 fold enrichment (6-mer frequency, TF over GST control); in the experiment with ETV1, 1.62 fold enrichment (6-mer frequency, TF over GST control); with ERF, 1.75 fold enrichment (6-mer frequency, TF over GST control); with ETV3L, 1.64 fold enrichment (6-mer frequency, TF over GST control). Further, the binding signal was 1.77 fold enrichment (6-mer frequency, TF over GST control) with ETS2; 1.67 fold enrichment (6-mer frequency, TF over GST control) in the experiment with SPDEF; 1.65 fold enrichment (6-mer frequency, TF over GST control) with ETV7; 2.21 fold enrichment (6-mer frequency, TF over GST control) with ELF5; 1.77 fold enrichment (6-mer frequency, TF over GST control) with ETV3; 1.84 fold enrichment (6-mer frequency, TF over GST control) in the experiment with ETV6.
